Among all 1,400 compounds or so, about 350 (25%) were called active. Not shown: some 2% with an inconclusive outcome. No rule for the calls is given here. Not all results are given here. Potency and affinity values are given separately.
Experiment: inhibitors of Clostridioides difficile proliferation – 4-point retest, confirmation (AID 1224921);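 also: plate controls were DMSO wells for no effect and levofloxacin 16 µg/mL wells for full effect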
Details: Clostridioides difficile clinical isolate growth, OD600, 24 h, hits give low values; at 30 µM unless noted

Max activity, inactive:
CCCN1C[C@@H](C)[C@@H](OC)CN(C)C(=O)c2cc(NC(=O)CC)ccc2OC[C@@H]1C 8.06%, C[C@H](CO)N1C[C@H](C)[C@H](CN(C)C(=O)Nc2cccc(F)c2)Oc2cc(C#CC3(O)CCCC3)ccc2S1(=O)=O 50.2%, Cc1ccc(-c2ccc3c(c2)O[C@H](CN(C)Cc2cccnc2)[C@@H](C)CN([C@@H](C)CO)S3(=O)=O)cc1 36.5%, CO[C@H]1CN(C)C(=O)c2ccc(NC(=O)c3cccc(F)c3)cc2OC[C@H](C)N(C(C)=O)C[C@@H]1C -20.5%, COc1ccc(S(=O)(=O)N(C)C[C@@H]2Oc3ncc(-c4ccc(F)cc4)cc3C(=O)N([C@H](C)CO)C[C@@H]2C)cc1 -7.45%, C[C@H](C(=O)N(C)C[C@H]1OCc2ccccc2-c2ccccc2C(=O)N([C@@H](C)CO)C[C@@H]1C)c1ccccc1 -4.71% [at 0.5 µM], C[C@@H]1CN([C@H](C)CO)C(=O)c2cc(C#CCN(C)C)cnc2O[C@H]1CN(C)Cc1ccccc1F 24.5%, COc1ccc(C#Cc2ccc3c(c2)[C@]2(C(=O)N3)[C@H](C(N)=O)[C@H]3C(=O)O[C@H](c4ccccc4)[C@H](c4ccccc4)N3[C@@H]2c2ccc(O)cc2)cc1 23.8%, NC(=O)[C@H]1[C@@H]2C(=O)O[C@@H](c3ccccc3)[C@@H](c3ccccc3)N2[C@@H](c2ccccc2OCCO)[C@]12C(=O)Nc1ccc(C#CC3(O)CCCCCC3)cc12 16.8% [at 8 µM], CC(=O)N(C)C[C@@H]1Oc2ncc(C#Cc3ccc(F)cc3)cc2C(=O)N([C@H](C)CO)C[C@@H]1C 22.7%, C[C@H]1CN([C@@H](C)CO)C(=O)c2cc(NC(=O)Nc3cccc4ccccc34)ccc2O[C@@H]1CN(C)S(=O)(=O)c1ccccc1 37.2%, CO[C@H]1CN(C)C(=O)c2cc(NS(C)(=O)=O)ccc2OC[C@H](C)N(Cc2ccccn2)C[C@@H]1C 2.2%, CO[C@H](CN(C)Cc1cc(F)ccc1F)[C@@H](C)CN(C(=O)Nc1ccc(F)cc1)[C@@H](C)CO 21.5%, C/C=C/[C@@H](CCn1cc(CCO)nn1)[Si](C)(C)c1ccc(OC)cc1 -14.8% [at 0.5 µM], C[C@H](NC(=O)N(C)C[C@@H]1OCc2ccccc2-c2c(n(C)c3ccccc23)C(=O)N([C@@H](C)CO)C[C@H]1C)c1ccccc1 26.5% [at 8 µM], CN(C)CCCNC(=O)[C@H]1[C@H](CO)[C@H]2Cn3c(ccc(-c4cccc(F)c4)c3=O)[C@@H]1N2C -8.59%, CNC[C@H]1Oc2cc(-c3ccccc3F)ccc2S(=O)(=O)N([C@H](C)CO)C[C@@H]1C 14%, Cc1ccccc1-c1ccc2c(c1)O[C@@H](CN(C)Cc1ccncc1)[C@@H](C)CN([C@@H](C)CO)S2(=O)=O 40.4%, C/C=C/c1cnc2c(c1)C(=O)N([C@@H](C)CO)C[C@@H](C)[C@@H](CN(C)Cc1ccc(F)cc1)O2 19.7%, C[C@H](CO)N1C[C@H](C)[C@H](CN(C)Cc2ccc(C(=O)O)cc2)Oc2ncc(C#CCN(C)C)cc2C1=O -7.61% [at 8 µM], CO[C@@H]1CN(C)C(=O)c2ccc(NC(=O)c3nc4ccccc4s3)cc2OC[C@H](C)N(Cc2cccnc2)C[C@@H]1C -17.1% [at 1.95 µM], CCCN1C[C@H](C)[C@@H](OC)CN(C)C(=O)c2cc(NC(=O)CC)ccc2OC[C@H]1C -10.4% [at 0.5 µM], Cc1ccc(-c2ccc3c(c2)O[C@H](CN(C)Cc2ccncc2)[C@@H](C)CN([C@H](C)CO)S3(=O)=O)cc1 -11.4% [at 8 µM], CO[C@@H]1CN(C)C(=O)c2ccc(NC(=O)C3CC3)cc2OC[C@@H](C)N(Cc2cncnc2)C[C@@H]1C -9.09% [at 1.95 µM], CCCC#Cc1ccc2c(c1)O[C@@H](CN(C)C(=O)c1ccccc1F)[C@@H](C)CN([C@@H](C)CO)S2(=O)=O 23.4%, C[C@@H]1CN([C@@H](C)CO)C(=O)Cc2cc(NC(=O)c3ccncc3)ccc2O[C@H]1CN(C)Cc1ccc(Cl)c(Cl)c1 36.8% [at 8 µM], COc1ccc(CNC(=O)C[C@H]2CC[C@H](NC(=O)c3cccc(F)c3)[C@@H](CO)O2)cc1 -5.36% [at 1.95 µM], C[C@H]1CCCCO[C@H](CN(C)Cc2ccc3c(c2)OCO3)[C@@H](C)CN([C@@H](C)CO)C(=O)c2cc(NC(=O)Nc3ccc(F)cc3)ccc2O1 29.6%, O=C(NCCc1ccccc1)[C@@H]1[C@@H](CO)[C@@H]2Cn3c(cccc3=O)[C@H]1N2C(=O)C1CC1 -6.59%, CCCN1C[C@H](C)[C@@H](OC)CN(C)C(=O)c2ccc(NC(=O)Nc3c(C)noc3C)cc2OC[C@H]1C 6.66%, CO[C@H]1CN(C)C(=O)c2cc(NC(=O)Nc3ccc(Cl)cc3)ccc2OC[C@H](C)N(C(=O)Nc2c(C)noc2C)C[C@@H]1C -13% [at 8 µM], Cc1ccc(-c2ccc3c(c2)O[C@H](CN(C)Cc2cccnc2)[C@@H](C)CN([C@H](C)CO)S3(=O)=O)cc1 31.7%, CO[C@@H]1CN(C)C(=O)c2ccc(NS(=O)(=O)c3ccc(C)cc3)cc2OC[C@@H](C)N(C(=O)NC(C)C)C[C@H]1C 14.4%, CCCN1C[C@H](C)[C@H](OC)CN(C)C(=O)c2cc(NC(=O)CC)ccc2OC[C@@H]1C 7.21% [at 8 µM], O=C(C[C@@H]1C=C[C@@H](NC(=O)Cc2ccccn2)[C@H](CO)O1)NCCCN1CCOCC1 2.76% [at 0.5 µM], CC(C)CC#Cc1ccc2c(c1)O[C@@H](CN(C)Cc1ccncc1)[C@H](C)CN([C@@H](C)CO)S2(=O)=O 29.7%, COc1ccc(-c2ccc([C@@H]3[C@@H](CO)N(C(=O)C4CCCC4)[C@H]3C#N)cc2)cc1 25% [at 7.5 µM]
